Assay outcomes (PubChem)
Most compounds without a hit are left out; they make up all but 11% or so of the library.
USP30 block: inhibitors of human USP30 deubiquitinase. inhibition, % at 25 µM. AID 1645860, 2021. actives 5.3% (n = 47,000). purified USP30, Ub-rhodamine cleavage fluorescence. Ubiquitin carboxyl-terminal hydrolase 30 (Homo sapiens), Q70CQ3
Target sequence (Q70CQ3 whole entry, looked up): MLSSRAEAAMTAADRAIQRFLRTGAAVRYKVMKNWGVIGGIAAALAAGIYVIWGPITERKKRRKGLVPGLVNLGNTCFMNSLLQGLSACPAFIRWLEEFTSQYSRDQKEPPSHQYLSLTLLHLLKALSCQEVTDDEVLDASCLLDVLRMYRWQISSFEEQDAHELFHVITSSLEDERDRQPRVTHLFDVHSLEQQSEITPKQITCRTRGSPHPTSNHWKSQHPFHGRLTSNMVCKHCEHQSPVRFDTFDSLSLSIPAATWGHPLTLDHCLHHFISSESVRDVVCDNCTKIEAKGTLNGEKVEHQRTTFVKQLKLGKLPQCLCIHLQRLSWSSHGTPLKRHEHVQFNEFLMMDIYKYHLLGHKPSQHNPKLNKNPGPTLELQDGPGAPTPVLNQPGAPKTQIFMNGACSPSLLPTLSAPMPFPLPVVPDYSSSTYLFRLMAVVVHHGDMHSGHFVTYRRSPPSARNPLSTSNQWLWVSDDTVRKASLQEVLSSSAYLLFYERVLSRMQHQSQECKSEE
USP28 block: inhibitors of human USP28 deubiquitinase. Ubiquitin carboxyl-terminal hydrolase 28 (Homo sapiens), Q96RU2. purified USP28, Ub-rhodamine cleavage fluorescence, 30 min. inhibition, % at 25 µM. actives 3% (n = 47,000). AID 1645857, 2021
USP17 inh: inhibitors of human USP17 deubiquitinase; Ubiquitin carboxyl-terminal hydrolase 17-like protein 5 (Homo sapiens), A8MUK1; inhibition, % at 50 µM; purified USP17, Ub-rhodamine cleavage fluorescence, 3 h; AID 1645855, 2021; actives 6.5% (n = 47,000)
Of the large screens only hits and unclear results are named; the others gave an inactive call. Cut-off read from the data, not from the text of the source: active = inhibition above about 30%; inactive = the rest.

CCC(CC)NCC(O)COc1ccc(C(C)=O)cc1OC (centres undefined)	none
Cn1c(=O)c2ccccc2n2c(CCC(=O)NCCC3=CCCCC3)nnc12	none
COc1ccc(CCNC(=O)Cn2c(=O)n(CCCC(=O)NC3CCCC3)c(=O)c3cc(Cl)ccc32)cc1OC	USP30 block 37
O=C(Nc1ccc(Cl)cc1F)c1cc(-c2cccnc2)n[nH]1	USP30 block 41
Cc1nn(-c2ccccc2)c(C)c1C(=O)OCC(=O)Nc1cccc(Br)c1	USP28 block 81.0
O=C(COc1ccc2ccccc2c1)Nc1ccc2c(c1)CCC2	none
Cc1cncc(C2CCCN(C(=O)c3ccc4n[nH]nc4c3)C2)n1 (centres undefined)	none
O=C(Nc1ccccc1)c1csc(-c2ccc3c(c2)CCO3)n1	none
COc1ccc(NC(=O)C2CC(=O)Nc3cc(-c4ccccc4)nn32)cc1 (centres undefined)	USP17 inh 56
O=C(NC1CC1)c1ccc2c(=O)n3c(nc2c1)CCCC3	none (no result: USP30 block, USP28 block)
Cc1cccc(C(=O)Nc2nnc3n2CCCS3)c1	none
Cc1cc(C)c2nc(N3CCCC(C(=O)NCc4ccccc4C)C3)sc2c1 (centres undefined)	USP17 inh 33
CC(C)(C)Cc1nnc(-c2cnc3onc(C4CCCC4)c3c2)o1	none
Cc1ccc(C(=O)NCCC(c2ccccc2)c2ccccc2)o1	USP28 block 31.1
Cc1ccc(S(=O)(=O)Nc2cccc(Cl)c2)cc1NC(=O)CCC(=O)c1ccc(Cl)cc1	none
Cc1cc(C)cc(Oc2nc3cc(C)nn3c3ccccc23)c1	none
O=C1C2=C(C(c3ccccc3)=NCCN2)C(c2cccc(F)c2)N1c1ccccc1 (centres undefined)	USP30 block 31.8
O=C(C1CCC1)N1CCC(c2nc3c(nnn3Cc3c(Cl)cccc3Cl)c(=O)[nH]2)CC1	USP30 block 36
O=C(Nc1ccc2c(c1)OCO2)c1cc(-c2cccnc2)n(-c2ccccc2)n1	USP28 block 79, USP17 inh 30
O=C(Cn1cccc1-c1nnc(-c2ccccc2)o1)Nc1ccccc1	none (no result: USP30 block, USP28 block)
COc1ccc(S(=O)(=O)NCCc2nnc3ccc(SCC(=O)NCc4ccccc4)nn23)cc1	none
Cc1c(C(=O)Nc2ccccc2F)nnn1-c1cccc(F)c1	none
O=C(Cc1c(F)cccc1Cl)Nc1nc2ccccc2[nH]1	none
Cn1cc(CN2C[C@H]3C[C@H](C(=O)NCc4ccccc4)[C@@H](C2)O3)cn1	none
O=C(COc1ccccc1-c1nnc(-c2ccccc2)o1)Nc1ccccc1Cl	none
Cc1ccc(NC(=O)c2cn(CC(O)c3ccc4c(c3)OCO4)nn2)cc1 (centres undefined)	USP30 block 47, USP17 inh 46
CC(Oc1nncc2ccccc12)C(=O)Nc1ccc(S(=O)(=O)N2CCCC2)cc1 (centres undefined)	none
O=C(COc1ccc(Cl)cc1)N1CCc2[nH]nc(-c3ccc(Cl)cc3)c2C1	USP30 block 33
O=C1CC(C(=O)Nc2ccc3c(c2)OCO3)n2ncnc2N1 (centres undefined)	none
COCC(=O)N1CCCC(c2nc(N)ncc2-c2ccc(F)cc2)C1 (centres undefined)	none
CC(NC(=O)[C@H](NC(=O)C1CCN(C(=O)[C@H](N)Cc2ccccc2)CC1)C(C)C)c1ccccc1 (some centres undefined)	USP30 block 30.6
Cc1ccc(NC(=O)c2cc(C(C)C)on2)cc1C	USP28 block 42.3
COc1ccc(CC(=O)NCc2cc3ccccc3s2)cc1OC	none
O=C(CN1C=NC2=NS(=O)(=O)c3ccccc3N21)Nc1cc(F)ccc1F	USP17 inh 76.5
CCC1=C(c2ccc(C)cc2)S(=O)(=O)NC1=NCC(=O)NC1CCCCCC1	none
CN(Cc1cccnc1)c1nc2c(c(=O)[nH]1)CCN(Cc1ccccc1C#N)CC2	none
CCOc1ccc(NC(=O)Cn2cnc(S(=O)(=O)N3CCc4ccccc43)c2)cc1	USP28 block 48, USP17 inh 80
O=C(NCc1ccccc1Cl)C1CCn2c(nc3ccccc32)C1 (centres undefined)	none
C[C@H]1CCN(S(C)(=O)=O)[C@@H](Cc2ccccc2)c2nc3ccccc3n21	none
COc1ccc(C2CC(=O)N(c3cccc(F)c3)C(=O)C2)cc1OC	none
O=C(OC1CSc2nc3ccccc3n2C1)c1ccc([N+](=O)[O-])o1 (centres undefined)	USP17 inh 95.9
O=C(c1ccccc1F)N1CCC(c2nc(-c3ccccc3)no2)C1 (centres undefined)	none (no result: USP30 block, USP28 block)
O=C(NCc1ccccc1Cl)c1ccc(-c2ccc(N3CCCC3)nn2)cc1	USP17 inh 42
Cc1ccccc1C(=O)N1CCc2cc(-c3nc(NC(=O)C4(c5ccc(Cl)cc5)CCC4)sc3C)ccc21	none (no result: USP30 block, USP28 block)
COc1cc2c(=O)n(CCC(=O)NCC3CCCO3)c(=O)n(CC(=O)Nc3cccc(Cl)c3)c2cc1OC (centres undefined)	none
CCN(c1ccccc1)S(=O)(=O)c1nnc(NC(=O)COc2ccc(Cl)cc2)s1	none
CC(=O)Nc1ccc(NC(=O)C2CCC(CNS(=O)(=O)c3ccc(F)cc3)CC2)cc1 (centres undefined)	USP30 block 31.1
COc1ccc(-c2cc3n(n2)CCCN(C(=O)c2cnccn2)C3)cc1	none
COc1cc2ccccc2cc1C(=O)NCc1ccccc1	none
COc1ccc(-c2nn(-c3ccccc3)cc2/C=C(/C#N)c2ccccc2)cc1OC	none
COc1ccc(-c2nn(-c3ccccc3)c3[nH]c(=O)c(CNCc4cccs4)cc23)cc1OC	none
O=C(COc1cccc(N2CCCC2=O)c1)NCc1ccc2c(c1)OCO2	none
O=C(CSc1ncnc2c1sc1nc(-c3ccccc3)c3c(c12)CCC3)NCc1ccccc1	none
O=[N+]([O-])c1ccc2nc(-c3ccc4c(c3)OCO4)c(Br)n2c1	none
c1ccc2c(c1)CCN(c1ncnc3sc4c(c13)CCCC4)C2	none
CNc1nc2c(c(=O)n1-c1ccccc1)CN(C(=O)c1ccccc1)CC2	none
COc1ccc(NC(c2nnc(-c3ccccc3)o2)c2ccccc2F)c(OC)c1 (centres undefined)	none
O=C(Nc1cccc2ccccc12)N1CCC(c2nc3c(nnn3Cc3ccc(F)cc3)c(=O)[nH]2)CC1	USP30 block 36, USP28 block 38, USP17 inh 91
O=C(Cn1cc(C(=O)c2ccccc2)c(=O)c2cc3c(cc21)OCCO3)Nc1ccc2c(c1)OCO2	none
O=C(NCc1ccc(F)cc1)c1cc(-n2cnnn2)ccc1Cl	USP30 block 30.2, USP28 block 30.2, USP17 inh 66.5
Cc1ccc(O)c2c1C(=O)C(C)(O)O2 (centres undefined)	none
COc1ccc(NC(=O)C(C)n2c(=O)cc(-c3ccccc3)c3c(C)nn(C)c32)cc1OC (centres undefined)	USP30 block 31
CCOc1ccc(C(=O)Cn2c(=O)n(CC3CCCO3)c(=O)c3cc(OC)c(OC)cc32)cc1Cl (centres undefined)	USP17 inh 71
COc1ccccc1C(=O)N1CCc2nc(-c3ccccc3)ncc2C1	none (no result: USP30 block, USP28 block)
Cc1ccc(S(=O)(=O)Nc2ccc(Cl)cc2)cc1NC(=O)CC(=O)c1ccccc1	USP17 inh 38
CCCC(=O)NC1(c2nc(-c3cccnc3)no2)CCCCC1	none
Cc1c(-c2noc(-c3ccncc3)n2)nnn1-c1ccccc1	USP30 block 31
Cn1c(=O)n2nc(-c3ccccc3)nc2c2c(-c3ccccc3)csc21	none
O=C(CNC(=O)c1ccc2c(c1)OCO2)Nc1nc2ccccc2[nH]1	none
